Screens as filed in PubChem.
A selection: hits, their analogues and other compounds. The true share with any hit is near 3.9%.
MazEF act: activators of E. coli MazEF toxin-antitoxin RNase. P0AE70. 350,000 tested, 0.32% active. FAM/BHQ RNA-DNA oligo cleavage fluorescence, 5 h. AID 504720. activation, % at 20 µM; in the data active = activation above about 50%
Target sequence (P0AE70 whole entry, looked up): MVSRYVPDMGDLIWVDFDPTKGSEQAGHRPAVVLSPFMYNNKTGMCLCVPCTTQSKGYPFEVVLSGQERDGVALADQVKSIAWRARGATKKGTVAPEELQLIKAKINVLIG
BoNT A protease: blocks Botulinum neurotoxin A light chain protease. multiplex microsphere protease substrate cleavage, flow cytometry. inhibition, % at 10 µM. 360,000 tested, 0.17% active
Anthrax LF inh2: blocks Bacillus anthracis lethal factor protease; 360,000 tested, 0.12% active; multiplex microsphere protease cleavage assay, LF; inhibition, % at 10 µM
Vc quorum ag-1: induces V. cholerae light production without autoinducers. V. cholerae BH1578 lux reporter, luminescence, 6 h. activation, % at 18.7 µM. 350,000 tested, 0.16% active. AID 588436; in the data active = activation mostly above about 9.7%, no sharp cut-off; inconclusive = no clear call, values can overlap the other calls; inactive = mostly below about 3.7%
Autofluor counter: counter-screen for toxin protease inhibitors: compound fluorescence; fluorescence intensity (concentration not given with the values); compound autofluorescence counterscreen, microsphere flow cytometry; stronger effect = higher value; 360,000 tested, 3.1% active; in the data active = fluorescence intensity above about 16000; inconclusive = no clear call, values can overlap the other calls
BoNT F protease: BoNT F light chain protease inhibition; AID 588497; 360,000 tested, 0.22% active; Multiplex microsphere protease cleavage assay, flow cytometry; inhibition, % at 10 µM; in the data active = inhibition above about 35%, passing the limit was not always enough; inconclusive = no clear call, values can overlap the other calls
Vc quorum ag-2: induces V. cholerae light production without autoinducers. shares compounds with Vc quorum ag-1. V. cholerae BH1578 lux reporter, luminescence, 6 h. activation, % at 50 µM. 620 tested, under 10 active. AID 602243; call rule not given here
Hits are given with their value; – = inactive; ? = inconclusive; · = no result shown. Rule as the data show it, unless noted: active = inhibition above about 30%; inconclusive = no clear call, values can overlap the other calls; inactive = below that.

SMILES	MazEF act	BoNT A protease	Anthrax LF inh2	Vc quorum ag-1	Autofluor counter	BoNT F protease	Vc quorum ag-2
COc1ccc(CCNC(=O)c2ccc(Cl)cc2Cl)cc1	–	–	–	27.8	–	–	–
CCc1nc2c(OCC(=O)c3ccc(F)cc3)cccn2c1N(C)C(=O)C(C)C	·	–	–	–	–	–	·
COc1ccc(CC(=O)NCCc2ccc(Cl)cc2Cl)cc1	–	–	–	–	–	–	·
Cc1cc(SCc2ccc(Br)cc2)nc(=O)[nH]1	–	–	–	–	–	–	·
Cc1ccc(CN(Cc2cc3cc(C)ccc3[nH]c2=O)C(=O)N2CCOCC2)cc1	–	–	–	16.7	–	–	–
CC(C)CC1c2[nH]c3ccccc3c2CCN1CCCn1cccn1 (centres undefined)	–	–	–	–	–	–	·
CCOC(=O)C1CCN(Cc2ccc(F)cc2F)CC1	–	–	–	–	–	–	·
CCOC(=O)c1c(C)[nH]c(C(=O)COC(=O)C2(C)CC2(Cl)Cl)c1C (centres undefined)	–	–	–	–	23186	–	–
COC(=O)c1c(-c2ccc(Br)cc2)noc1N	–	–	–	16.7	–	–	–
O=c1c2ccccc2nnn1CSc1nnc2ccccn12	–	–	–	40.0	–	–	–
COc1ccc(OC)c(S(=O)(=O)NC2CCCCNC2=O)c1 (centres undefined)	–	–	–	–	–	–	·
CCC1Nc2ncnc(N3CCN(c4ccccc4)CC3)c2N(Cc2ccc(C)cc2)C1=O (centres undefined)	–	–	–	–	–	–	·
CC1CCCCC1NC(=O)COC(=O)c1ccccc1NC(=O)c1ccco1 (centres undefined)	–	–	–	21.3	–	–	–
Cc1noc(C)c1S(=O)(=O)N1CCCC(C(=O)NCCC2=CCCCC2)C1 (centres undefined)	–	–	–	20.0	–	–	–
Cc1ccc(S(=O)(=O)Nc2ccccc2F)cc1C(=O)NCCCN1CCCC1=O	–	–	–	–	22774	–	–
Cc1cccc(-n2c(C)cc(/C=N/NC(=O)c3ccc(CN4CCOCC4)cc3)c2C)c1	–	–	–	–	–	–	·
CN1CC(=O)N(CC(=O)Nc2ccc3c(c2)CCC3)C1=O	–	–	–	35.6	–	–	–
CC(C)NC(=O)CSc1nnc(-c2ccc3ncccc3c2)n1C	–	?	–	–	–	?	·
O=C(Nc1nnc(C2CC2)s1)c1cccc(S(=O)(=O)N2CCc3ccccc32)c1	–	–	–	–	–	–	–
NC(CCc1ccccc1)c1csc(Nc2cnccn2)n1 (centres undefined)	·	–	–	–	–	–	·
Cc1c(NC(=O)CSc2ccc(Cl)cc2)c(=O)n(-c2ccccc2)n1C	–	–	–	–	–	–	·
O=C(Cn1c(-c2ccccc2)noc1=O)Nc1ccc(S(=O)(=O)N2CCOCC2)cc1	–	–	–	–	–	–	·
COc1ccc(C2=C(c3ccc(OC)c(OC)c3)CN3CCCCC3C2)cc1 (centres undefined)	–	–	–	–	–	–	·
CCC(=O)c1ccc(N2CCCCCC2)c(F)c1	–	–	–	44	–	–	–
Cc1noc(C)c1S(=O)(=O)Nc1ccc2c(c1)C(=O)N([C@H](C)CO)C[C@H](C)[C@@H](CN(C)Cc1ccc(C(=O)O)cc1)O2	–	–	–	–	–	–	–
SMILES	MazEF act	BoNT A protease	Anthrax LF inh2	Vc quorum ag-1	Autofluor counter	BoNT F protease	Vc quorum ag-2
O=C1OC(c2cc(Br)c(O)c(Br)c2)c2ccccc21 (centres undefined)	–	–	–	·	–	–	·
COc1cc2ncnc(NCc3ccccc3)c2cc1OC	–	–	–	–	–	–	·
Cc1ccc(C)c(S(=O)(=O)Nc2ccc(-n3cnnn3)cc2)c1	–	–	–	36.7	–	–	–
Cc1ccc(OCCNC(=O)c2ccc(C)o2)cc1	–	–	–	59.0	–	–	–
CCn1c(CNC(=O)c2ccco2)nnc1SCC(=O)Nc1ccccc1Cl	–	–	–	–	–	–	·
Cc1ccc(OCCC(=O)OCC(=O)Nc2ccc3c(c2)OCO3)cc1	–	–	–	–	–	–	–
Cc1cccc(NC(=O)/C=C/c2ccc([N+](=O)[O-])s2)c1	–	–	–	–	–	–	·
Fc1ccc(NCc2cn3ccccc3n2)cc1	–	–	–	16.7	–	–	–
CC(=O)OCC(=O)Nc1c(C)cc(C)cc1C	–	–	–	–	–	–	·
COC(=O)c1cc(COC(=O)c2ccc(OC)c(S(=O)(=O)N3CCCC3)c2)oc1C	–	–	–	–	–	–	–
CC(C)Oc1ccc(OCCCN2CCCCCC2)cc1	–	–	–	–	–	–	–
O=C(CNC(=O)c1cccc(S(=O)(=O)N2CCc3ccccc32)c1)Nc1ccc(F)c(F)c1F	–	–	–	–	?	–	–
CCC1Nc2ncnc(N3CCN(c4ccccc4)CC3)c2N(Cc2ccccc2)C1=O (centres undefined)	–	–	–	–	–	–	–
COC(=O)c1cc(C(=O)OCC(=O)c2ccc3c(c2)NC(=O)CO3)cc([N+](=O)[O-])c1	–	–	–	–	–	–	–
Cc1ccc(NC(=O)CN(C)C(=O)C(C)OC(=O)c2ccccc2NCCO)cc1 (centres undefined)	–	–	–	–	–	–	·
CS(=O)(=O)c1ccc2nc(NC(=O)c3ccc(Cn4cc(Br)cn4)o3)sc2c1	–	–	–	–	–	–	·
CCOC(=O)C1CCCN(Cc2cccc(Cl)c2)C1 (centres undefined)	–	–	–	–	–	–	–
CCCCCn1c(SCC(=O)OCC)nc2cc(C(=O)N3CCC(C(N)=O)CC3)ccc2c1=O	–	–	–	–	21996	–	–
Cc1nnc(NC(=O)c2cccc(S(=O)(=O)N3CCc4ccccc43)c2)s1	–	–	–	–	–	–	–
COC(=O)[C@@H]1CCCN1C(=O)[C@@H](NC(=O)OC(C)(C)C)C(C)C	–	–	–	–	–	–	·
CCOC(=O)c1sc2cc([N+](=O)[O-])cc(SCCO)c2c1N	–	–	–	22.8	–	–	–
O=C(CCn1c(=S)oc2ccccc21)NC1CCCCCC1	–	–	–	–	–	–	·
CC1CCCCN1CCCNC(=O)c1ccc(NC(=O)C2=CSCCO2)cc1 (centres undefined)	–	–	–	–	–	–	·
O=c1c2c3c(sc2ncn1Cc1ccc(F)cc1)CCC3	–	–	–	–	–	–	–
Cn1c(-c2ccccc2)c(C=O)c2ccccc21	–	–	–	–	–	–	·
CCN(CC(=O)Nc1ccccc1C(F)(F)F)C(=O)CN1C(=O)NC(C)(c2ccc3ccccc3c2)C1=O (centres undefined)	–	–	–	21.4	–	–	–
